# Measured values reported in the supplement of paper PMC10338343.
# ± gives the standard deviation.
# Columns and labels:
# [1] = test system: MILI (PIWIL2) piRISC loaded with piRNA #1 (26 nt); experiment: pre-steady-state target cleavage rate (min^-1); guide: piRNA #1 5'p-UGAGGUAGUAGGUUGUAUAGUAUCCA; higher = faster piRNA-guided slicing of the target; conditions: auxiliary factor: 500 nM mouse GTSF1
# Outline: (§1)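 Cleave-'n-Seq used a transcribed, DNA-blocked target RNA library at 0.1 nM and active affinity-purified piRISC with one synthetic guide at 1 nM, with or without 500 nM GTSF1 partner protein, in HEPES–potassium acetate buffer at 33 °C for 0–8 or 0–960 min. Uncleaved targets were sequenced and normalised to depth and to weakly complementary targets, and three trials were pooled with k3 capped at 0.0001 min^-1. The pre-steady-state cleavage rate was estimated by a burst-and-steady-state fit.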
# [2] = test system: EfPiwi piRISC loaded with piRNA #1 (26 nt); experiment: pre-steady-state target cleavage rate (min^-1); auxiliary factor: 500 nM Ephydatia muelleri Gtsf1; guide: piRNA #1 5'p-UGAGGUAGUAGGUUGUAUAGUAUCCA; MIWI and MILI are mouse PIWI proteins and EfPiwi is from a freshwater sponge; tags in brackets are library labels; higher = faster piRNA-guided slicing of the target
# Outline: as §1
Sequence,pre-steady-state target cleavage rate [1],pre-steady-state target cleavage rate [2]
GGAGACCAUACAAUACAACCUACUACCUGA,0.12 ± 0.019,0.00286 ± 0.0028
GGAGACCUAACUAUCACAACCUACUACCUCA,0.085 ± 0.025,0.00495 ± 0.0033
GGAGUGGAUUCUAUACUACCUACUACCUCA,0.155 ± 0.0078,0.00505 ± 0.0034
GGAGACGAUAGUAUACAACCUACUACCUCA,0.147 ± 0.011,0.00758 ± 0.0036
GGAGACCUUAGAAUACAACCUACUACCUCA,0.011 ± 0.004,0.00613 ± 0.0038
GGAGACGAUACUAUACACCCUACUACCUCA,0.081 ± 0.0091,0.011 ± 0.0045
GGAGUGGAUACUAUACAAGCUACUUCCUCA,0.0765 ± 0.0095,0.00402 ± 0.0022
GGAGUGGAUACUAUACAACUUACUACCUCA,0.0246 ± 0.0024,0.01 ± 0.0049
GGAGACGAUACUAUACAUCCUACUACGUCA,0.213 ± 0.033,0.00318 ± 0.0012
GGAGACGAUACUUAUACAACCUACUACCUCA,0.139 ± 0.012,0.0473 ± 0.017
GGAGUGGAUACAAUACAACCUACUACCUGA,0.0731 ± 0.011,0.00396 ± 0.0018
GGAGACGAUACGUAUACAACCUACUACCUCA,0.107 ± 0.013,0.00952 ± 0.0048
GGAGAGGAUAGUAUACAACCUUCUACCUCA,0.00649 ± 0.004,0.00304 ± 0.0024
GGAGUGGUUACUAUACAACCUACUACCUGA,0.0722 ± 0.01,0.00386 ± 0.0014
GGAGAGGAUACUAUAAAACCUACUACCUCA,0.181 ± 0.013,0.00425 ± 0.0029
GGAGACCUUACUAUACCAACCUACUACCUCA,0.00685 ± 0.0036,0.00457 ± 0.0029
GGAGUGGAUACUAUACAACCUACUAACUCA,0.018 ± 0.005,0.00991 ± 0.0043
GGAGUGGAUACUAUACAACCUAGCUACCUCA,0.0643 ± 0.006,0.003 ± 0.0015
GGAGUCCUUACUAUACAACCUACUACCUCA,0.174 ± 0.011,0.0555 ± 0.021
GGAGACCAUACUAUACAACCUACUUCGUCA,0.112 ± 0.029,0.00491 ± 0.0039
GGAGACCUAUCUAUACAACCUACUGCCUCA,0.0855 ± 0.013,0.00997 ± 0.0044
GGAGAGGAUACUAUACAACCUACGACCUCA,0.1 ± 0.013,0.00309 ± 0.0016
GGAGACGAUACAAUACAACCUACUACCUCA,0.158 ± 0.012,0.0117 ± 0.0044
GGAGUGGAUACAAUACAACCUACUACGUCA,0.0406 ± 0.0063,0.0038 ± 0.0016
GGAGUGGAUACUAUACAACCUACUAACCUCA,0.133 ± 0.014,0.00634 ± 0.0027
GGAGAGGAUACUAAACAACCUUCUACCUCA,0.0108 ± 0.0026,0.00394 ± 0.0023
GGAGACCAUACUAUACAACCUACAACGUCA,0.0302 ± 0.012,0.00373 ± 0.0033

Sequence,pre-steady-state target cleavage rate [1],pre-steady-state target cleavage rate [2]
GGAGUGGAUACUAUAACAACCUACUACCUCA,0.171 ± 0.0095,0.0556 ± 0.021
GGAGACCUAUCUAAACAACCUACUACCUCA,0.0794 ± 0.014,0.00381 ± 0.0037
GGAGACGAUACUAUACAACCUACUACCUCG [g2:g24:cont:t1G],0.183 ± 0.014,0.115 ± 0.037
GGAGACCAUACUAUACAACCCACUACCUCA,0.0223 ± 0.0041,0.0058 ± 0.0024
GGAGAGGAUACUAUACAUCCUACUUCCUCA,0.0107 ± 0.0033,0.00317 ± 0.0017
GGAGAGGAUAGUAUACUACCUACUACCUCA,0.0295 ± 0.0076,0.00274 ± 0.0027
GGAGACGAUACUAUACAACGUAGUACCUCA,0.00546 ± 0.0032,0.00274 ± 0.0012
GGAGACCUUAGUAUACAACCUACUACCUGA,0.0569 ± 0.0097,0.00359 ± 0.0036
GGAGACCUUACUAUACAACCAACUACCUCA,0.00455 ± 0.0024,0.00528 ± 0.003
GGAGACCAUACUAUACAACCUACUACGACA,0.16 ± 0.025,0.00532 ± 0.0028
GGAGACCUUACUAUCACAACCUACUACCUCA,0.143 ± 0.016,0.00983 ± 0.0039
GGAGACCAUACUAUACAACCUACUACCUCG [g2:g23:cont:t1G],0.195 ± 0.017,0.0177 ± 0.0074
GGAGUGGAUACUAUUCAACCUACUACCACA,0.093 ± 0.0098,0.00327 ± 0.0022
GGAGACCUUACUAAUACAACCUACUACCUCA,0.0928 ± 0.01,0.074 ± 0.027
GGAGACCUUACUGAUACAACCUACUACCUCA,0.0968 ± 0.011,0.0403 ± 0.016
GGAGUGGAUACUAUACAACGUACAACCUCA,0.0258 ± 0.0036,0.00367 ± 0.0016
GGAGAGCAAACUAUACAACCUACUACCUCA,0.113 ± 0.019,0.0127 ± 0.0059
GGAGUGCUAACUAUACAACCUACUACCUCA,0.128 ± 0.015,0.0117 ± 0.0053
GGAGUGGAUACUAUACUACCUACUACGUCA,0.0586 ± 0.0078,0.00245 ± 0.0017
GGAGACGAUACUAUACAACCUCCUACCUCA,0.041 ± 0.0079,0.00579 ± 0.0016
GGAGAGCAUACUUUACAACCUACUACCUCA,0.138 ± 0.01,0.0083 ± 0.0045
GGAGACGAUACUAAACAUCCUACUACCUCA,0.267 ± 0.021,0.00359 ± 0.0026
GGAGACGAUACUUUACAACCUACUACCUGA,0.117 ± 0.021,0.00356 ± 0.0024
GGAGAGGAUACUAUAGAACCUACUACCACA,0.0636 ± 0.0099,0.00261 ± 0.0014
GGAGACGAUUCUAUACAUCCUACUACCUCA,0.267 ± 0.018,0.00332 ± 0.0024
GGAGACCUAACUAUACACCCUACUACCUCA,0.0388 ± 0.013,0.00682 ± 0.0033
GGAGACGUUACUAUACAACCUACAACCUCA,0.114 ± 0.015,0.00216 ± 0.0017
